Here are results for twelve molecules from PubChem BioAssay.

One may read the viability as a read-out of living cells in per cent, often relative to untreated cells.

Values joined by “and” are separate entries in the source; they are usually repeats but may differ in a detail not shown here. Equal entries are not always repeated. Active and inactive are the calls of the source. Rule as the data show it: active = parasite load remaining mostly below about 12% (no sharp cut-off); inactive = mostly above about 10%.

This experiment is described as follows: liver-stage malaria parasite growth inhibition, primary screen, cell-based, HepG2, luciferase luminescence, HepG2 viability (AID 624349).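 Also: 100% = mean of DMSO negative control wells on the same plate.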 The following applies: P. berghei liver stage in HepG2, luciferase luminescence, concentration not given here; parasite load remaining: stronger effect = lower value; viability: measured here: HepG2 viability without parasites.
With `C[C@H](N)[C@H](O)c1cccc(O)c1`, the parasite load remaining is 9.16% (inactive) and 99.4% (inactive) and 51.4% (inactive); the viability was 46.8% and 91.2% and 209%.

As for `CN(Cc1cc(Br)cc(Br)c1N)C1CCCCC1`, the parasite load remaining was 167% (inactive) and 46% (inactive) and 10.9% (inactive); the viability is 89% and 109% and 68%.

`CC(=O)Nc1ccccc1`: the parasite load remaining is 92.8% (inactive) and 37.4% (inactive); the viability was 71.9% and 93.5%.

Consider `CC(=O)Nc1ccc(S(=O)(=O)Nc2ccc([N+](=O)[O-])cc2)cc1`, for which the parasite load remaining was 152% (inactive) and 62.3% (inactive); the viability is 92.2% and 117%.

Turning to `CCCOc1ccc2nc(NC(=O)OC)[nH]c2c1`, the parasite load remaining is 150% (inactive) and 18.1% (inactive) and 53.4% (inactive); the viability was 91% and 99.5% and 84%.

Consider `CN(C)CCOC(=O)C(c1ccccc1)C1(O)CCCC1` (centres undefined), for which the parasite load remaining was 73.9% (inactive) and 104% (inactive) and 58% (inactive); the viability is 70.9% and 70% and 90.8%.

`Cc1cc(O)cc(C)c1Cl`: the parasite load remaining is 69.1% (inactive) and 37.2% (inactive); the viability is 76.7% and 78.6%.

In the case of `CCCCCCc1ccc(O)cc1O`, the parasite load remaining is 87.3% (inactive) and 55.4% (inactive); the viability was 71.9% and 91.6%.

Turning to `Nc1ncnc2nc[nH]c12`, the parasite load remaining is 110% (inactive) and 37.4% (inactive); the viability was 91.6% and 128%.

As for `CC(N)C(=O)OC(C)(C)Cc1ccc(Cl)cc1` (centres undefined), the parasite load remaining is 159% (inactive) and the viability turned out to be 87.1%.

As for `COc1c2occc2c(OC)c2c(=O)cc(C)oc12`, the parasite load remaining was 32.5% (inactive) and 95.1% (inactive); the viability is 48.9% and 88.8%.

For the molecule `CC1=C(C(=O)O)N2C(=O)[C@@H](NC(=O)[C@H](N)c3ccc(O)cc3)[C@H]2SC1`, the parasite load remaining is 116% (inactive) and 83.6% (inactive); the viability was 96.4% and 77.7%.
